# Source: PubChem BioAssay (NCI)
# The panel holds about 83,000 compounds, 20% with a hit somewhere; the sample as a whole holds those more often.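 In brief: 96-well plates, 48 h treatment, single concentration, percent growth endpoint.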 Calls of active or inactive are those of the source. Rule for the calls: active = growth percent below 10; inactive = the rest.
# Tested on: MDA-MB-468 breast
# Test: NCI-60 one-dose screen, 48 h (100 = growth as untreated, 0 = no growth, -100 = all killed)
# Settings: 10 µM unless noted
row,Structure (SMILES),growth
1,O=C(CSSCC(=O)c1ccc(Cl)cc1)c1ccc(Cl)cc1,74.8% (inactive)
2,Cc1ccc[n+](CCC(N)=O)c1,108% (inactive)
3,CCOC(=O)C(=Cc1cccc(C#N)c1)C(=O)OCC,43% (inactive)
4,CCCCSC1=C(Cl)CN(c2ccccc2)C1=O,84.6% (inactive)
5,CCCCC1COc2cccc3c2N1C=C/C3=C\C(=O)N(C)c1cccc(Cl)c1 (stereo not given),84.4% (inactive)
6,CS(CCCCN=C=S)=NC(=O)c1c(F)c(F)c(F)c(F)c1F (stereo not given),30.1% (inactive)
7,COc1ccc(-c2nc(NCCO)[nH]c(=O)c2C#N)cc1,112% (inactive)
8,COc1ccc(Nc2nn3c(-c4ccccc4)cc(-c4ccccc4)nc3c2C(N)=O)c(OC)c1,43.5% (inactive)
9,COc1cc2c(Oc3ccc(NC(=O)C4(C(=O)Nc5ccc(F)cc5)CC4)cc3F)ccnc2cc1OCCCN1CCOCC1,12.1% (inactive)
10,O=C(/C(=C/c1ccccc1)CN1CCCCC1)c1ccccc1,-72.8% (active)
11,COc1cc(OC)c2sc(-c3ccc(-n4cncc4-c4ccc(OC)c(N)c4)cc3)nc2c1,80.6% (inactive)
12,CC(=O)N1N=C(c2ccc(Nc3nc(NCCO)nc(NCCO)n3)cc2)CC1c1ccc(Cl)cc1 (stereo not given),105% (inactive)
13,COc1ccc(-c2cncn2-c2ccc(-c3nc4cc(OC)c(OC)c(OC)c4s3)cc2)cc1N,78.4% (inactive)
14,C=Cc1cc[n+](CCCCCCCCCCCC)cc1,102% (inactive)
15,Cc1nn(-c2ccccc2)c(N2CCOCC2)c1-c1nc2ccc([N+](=O)[O-])cc2[nH]1,94.3% (inactive)
16,Brc1ccc2c(c1)CN(C1CCCCC1)CO2,110% (inactive)
17,COC1=CC(c2ccc[nH]2)=N/C1=C\c1[nH]c(C)c(C(=O)CCC(=O)Oc2ccc3c(c2)CCC2C3CC[C@]3(C)[C@@H](O)CC[C@@H]23)c1C (stereo not given in full),39.4% (inactive)
18,COc1cc2cc(Oc3ccc(NC(=O)c4cc(C(F)(F)F)cc(C(F)(F)F)c4)cc3)c(C)nc2cc1OCCN1CCOCC1,66.9% (inactive)
19,Cn1c(=O)[nH]c2ccccc2c1=O,107% (inactive)
20,Cc1cc(C)c(C(=O)OC(C)CNC2CCCCC2)c(C)c1 (stereo not given),103% (inactive)

row,Structure (SMILES),growth
1,CCN(CC)CCOc1ccc(C(=O)/C=C\c2ccc(Cl)cc2Cl)cc1,39.8% (inactive)
2,COc1ccc(C(=O)c2cc3c(N)c(C(=O)Nc4ccccc4)sc3nc2C)cc1,3.89% (active)
3,CCOC(=S)Sc1ccc([N+](=O)[O-])cc1[N+](=O)[O-],52.7% (inactive)
4,Clc1ccc(-c2nc(-c3cccs3)cn3ccnc23)cc1,-11.1% (active)
5,O=c1oc2ccc(I)cc2c(=O)n1-c1ccc(F)cc1F,-8.85% (active)
6,O=C1CC(c2ccc(O)c(O)c2)Oc2cc(O)c([C@@H]3O[C@H](CO)[C@@H](O)[C@H](O)[C@H]3O)c(O)c21 (stereo not given in full),106% (inactive)
7,Cc1ccc(C(=O)c2ccc(CC(=O)N/N=C/c3ccc(O)cc3O)n2C)cc1,46.8% (inactive)
8,Cc1ccc(-c2cc(-c3ccc(N(C)C)cc3)n3c(n2)nc2ccccc23)cc1,-0.434% (active)
9,CC[C@@H]1NC(=O)[C@H]([C@H](O)[C@H](C)C/C=C/c2ccc(CN3C(=O)CCCC3=O)cc2)N(C)C(=O)[C@H](C(C)C)N(C)C(=O)[C@H](CC(C)C)N(C)C(=O)[C@H](CC(C)C)N(C)C(=O)[C@@H](C)NC(=O)[C@H](C)NC(=O)[C@H](CC(C)C)N(C)C(=O)[C@H](C(C)C)NC(=O)[C@H](CC(C)C)N(C)C(=O)CN(C)C1=O,13.4% (inactive)
10,c1ccc(CP(Cc2ccccc2)c2ccccc2)cc1,98.6% (inactive)
11,O=C(/C=C/c1cccc(C(F)(F)F)c1)Nc1cccc(C(F)(F)F)c1,55.6% (inactive)
12,COc1cc(C(=O)NC(=S)NCc2ccncc2)cc(OC)c1OC,94.2% (inactive)
13,COc1ccc(/C=C2\Oc3cc(OCCCN4CCCC4)ccc3C2=O)cc1,74.1% (inactive)
14,CC(C)(CC(=O)O)CC(=O)O,96.4% (inactive)
15,Cc1nc2cc(Nc3nc(Nc4ccc(F)cc4)nc(-c4cccs4)n3)ccc2n1Cc1ccccc1,33.2% (inactive)
16,CC1CN(CC(O)c2ccc(Br)cc2)CCO1 (stereo not given),115% (inactive)
17,O=C(O)c1cn(-c2ccccc2)nc1-c1ccc(O)cc1,98.3% (inactive)
18,CC(=O)/C(Cc1ccccc1)=N/O,99.1% (inactive)
19,COc1ccc(/C=N\NC(=O)CN2CCN(c3cc4c(cc3F)c(=O)c(C(=O)N/N=C/c3ccc(OC)c(OC)c3)cn4C3CC3)CC2)cc1OC,-27.6% (active)
20,CCCCCC(CCCCC)C(=O)O,116% (inactive)
